Only some compounds are listed: those with a hit (about 11% of all), similar ones and a draw of the others.
Tau fibril FP = tau fibrillization inhibition (FP) | P10636 | K18 P301L tau heparin fibrillization, Alexa594 FP, 6 h | Potency, µM (titrated, usually from 57.7 µM), actives largely listed as inhibitors | 0.39% of 280,000 active | AID 1468; also: nearly all actives have a fitted effect of over 55% in size
Target sequence (P10636 561-689 P618L limits assumed): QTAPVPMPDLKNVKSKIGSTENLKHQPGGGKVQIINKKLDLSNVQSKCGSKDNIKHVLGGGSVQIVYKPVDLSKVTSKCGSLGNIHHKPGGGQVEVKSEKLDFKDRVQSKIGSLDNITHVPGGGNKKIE
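Read-out: fluorescence polarization of Alexa 594-labeled tau (0.24 uM), 555 nm excitation, 632 nm emission. Mixtures held 15 uM unlabeled K18 P301L, compound and 20 uM heparin, pH 7 acetate buffer, incubated 6 hr at 37 C.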
Tau ThT inhib = inhibitors of human tau fibril formation, thioflavin T binding; P10636; Potency, µM (doses to about 57.4 µM), most hits filed as inhibitors; recombinant tau K18 P301L, heparin-induced fibrillization, ThT fluorescence; 2.1% of 270,000 active; also: nearly all actives have a fitted effect of over 55% in size
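In this qHTS, human K18 P301L tau is incubated with compound and heparin for 6 hr at 37 C, and Thioflavin T fluorescence then reports fibril load.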
Sfp PPTase inh = Sfp phosphopantetheinyl transferase inhibition. 3.5% of 310,000 active. Potency, µM, most hits filed as inhibitors. Q9F4F7. Biochemical Sfp PPTase activity, qHTS. AID 1490;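 also: the enzyme is Sfp with the accession as filed and its product quenches rhodamine fluorescence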
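Buffer: 50 mM Hepes-Na pH 7.6, 10 mM MgCl2, 0.01% Nonidet P-40, 0.01% BSA. Enzyme 15 nM, pre-exposed to compound 15 min; substrates then added and fluorescence change tracked over 30 min.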
Coupling enz = inhibits coupling enzyme system, counter-screen for aldolase hits | coupling enzyme system counterscreen, AmpLite Red fluorescence | activity change, negative = inhibition, % at 58.2 µM, hits read low | 0.67% of 290,000 active | AID 2472; in the data active = activity change below about -30%
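First, compound is pin-transferred into glyceraldehyde-3-phosphate coupling-enzyme reagent at 57.5 uM final and held 10 min at RT. Next, substrate, coupling system and AmpLite Red are added. After 20 min RT, fluorescence (525/598 nm) is read.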
G9a block = inhibitors of human histone lysine methyltransferase G9a; Q96KQ7; G9a H3K9 monomethylation, AlphaScreen, 2 h; Potency, µM (highest dose often 102 µM), actives largely listed as inhibitors; 8.8% of 350,000 active; also: nearly all actives have a fitted effect of over 75% in size
Target sequence (Q96KQ7 913-1193 limits assumed): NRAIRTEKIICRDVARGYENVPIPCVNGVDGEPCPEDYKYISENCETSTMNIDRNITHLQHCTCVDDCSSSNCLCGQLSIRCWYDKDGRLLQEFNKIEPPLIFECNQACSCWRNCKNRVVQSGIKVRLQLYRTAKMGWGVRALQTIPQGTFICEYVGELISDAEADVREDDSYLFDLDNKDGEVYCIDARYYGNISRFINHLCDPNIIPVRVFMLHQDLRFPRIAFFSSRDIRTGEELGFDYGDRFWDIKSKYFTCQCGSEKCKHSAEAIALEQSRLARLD
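Enzyme 20 nM + cpd, 15 min RT; add b-H3K9 pep 500 nM / SAM 20 uM; 2 h RT; anti-H3K9me1 Ab 0.5 ug/mL + SA donor / anti-rabbit acceptor beads 20 ug/mL each, 10 min; AlphaScreen read.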
Tau fluor counter = counter-screen for tau fibril formation inhibitors. tau K18 P301L Alexa594 fluorescence, heparin fibrillization. Potency, µM (titrated, usually from 57.7 µM). 0.93% of 280,000 active. AID 1463; also: nearly all actives have a fitted effect of over 55% in size
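Human tau K18 P301L (15 uM unlabeled, 0.24 uM Alexa 594-labeled) in 100 mM sodium acetate pH 7 with 20 uM heparin, 6 hr at 37 C. ThT 30 uM added, 1 hr ambient; Alexa 594 FP and total fluorescence read at 555/632 nm.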
Of the large screens only hits and unclear results are named; the others gave an inactive call; ! = a repeat was not active; [ ] = remark or other dose. Unless noted, calls follow the shape of the dose curve; as a rule, active = well fitted curve in the direction sought with a large enough effect; inconclusive = small, poorly fitted or top-dose-only effect, or another doubt; inactive = no such curve, though single readings can be large; an effect the other way counts as inactive or inconclusive.

C[N+]1(C)CC(O)[C@H](C(=O)[O-])C1 (some centres undefined)	none (no result: G9a block)
CCOC(=O)N1CCN(C(=O)c2ccc(OCC)cc2)CC1	none (no result: G9a block)
CCN(CC)C(=O)CSc1nnc2nnc3cc(OC)ccc3n12	G9a block 35µM
O=c1c([N+](=O)[O-])c(O)c2ccccc2n1Cc1ccccc1	Sfp PPTase inh inconclusive, G9a block 28µM (no result: Tau fibril FP, Tau ThT inhib, Tau fluor counter)
COc1c(Cl)cc(Cl)cc1CNCCO	none
COc1cccc(-n2nnnc2SCC(=O)NCc2ccco2)c1	G9a block inconclusive
NC(=O)c1c(-c2cccs2)csc1N	Tau ThT inhib inconclusive, Sfp PPTase inh 40µM, Coupling enz -45
COc1ccc(N2CCN(CC(=O)Nc3cccc(S(=O)(=O)N4CCOCC4)c3)CC2)cc1	G9a block 14µM
O=C(CCc1nnc2ccc(NCc3ccco3)nn12)Nc1ccc(F)cc1F	none (no result: Tau fibril FP, Tau ThT inhib, Coupling enz, Tau fluor counter)
O=C1C2C3C=CC(CNS(=O)(=O)c4ccccc4)(O3)C2C(=O)N1c1ccc(Cl)cc1 (centres undefined)	Tau fibril FP inconclusive, Sfp PPTase inh 25µM, G9a block 1µM
COc1ccc2nc3oc(C(=O)N4CCN(c5cccc(C(F)(F)F)c5)CC4)cc3cc2c1	Sfp PPTase inh inconclusive
Cc1ccc(/C=N/NC(=O)c2ccccc2OCc2cccc(Br)c2)o1	G9a block 25µM
N#Cc1c(Cl)cccc1Oc1ccc(S(=O)(=O)Nc2ccccc2)cc1	Tau fibril FP inconclusive, Tau fluor counter inconclusive
CCOCc1nnc(NC(=O)c2cc(OC)cc(OC)c2)s1	G9a block 32µM
COc1cccc(C(=O)Nc2nnc(-c3cccs3)s2)c1	G9a block 10µM
CCOC(=O)N1CCN(CCC(=O)Nc2cc(C)ccc2C)CC1	G9a block 50µM!
COc1ccc(N2C(=O)CC(Sc3nnc(-c4ccccc4)o3)C2=O)cc1 (centres undefined)	Tau fibril FP inconclusive, Tau ThT inhib inconclusive, Sfp PPTase inh 56µM, G9a block 10µM
O=C(Nc1nc(-c2cccs2)cs1)c1ccc(Cl)cc1	Tau ThT inhib inconclusive, G9a block 32µM, Tau fluor counter inconclusive
COc1ccc2cc3cc(C(=O)NCCc4ccccc4)sc3nc2c1Cl	Tau fibril FP inconclusive, Tau ThT inhib inconclusive (no result: Sfp PPTase inh, Coupling enz)
COC(=O)CCC(=O)OC1(C)C(=O)C=C2C=C(C3CC3)N(CCCOC(C)C)C=C2C1=O (centres undefined)	Coupling enz -50
O=C(CONS(=O)(=O)c1ccc(Cl)cc1)NCCNc1ncc(C(F)(F)F)cc1Cl	G9a block 56µM, Tau fluor counter inconclusive
Cc1coc2c1c(C)cc1oc(=O)c(CC(=O)NCc3ccc(Cl)cc3)c(C)c12	none (no result: Sfp PPTase inh, Coupling enz)
COCC(=O)NNS(=O)(=O)c1ccccc1[N+](=O)[O-]	G9a block 18µM
COc1ccc(Cn2nnnc2C(c2ccc(N(C)C)cc2)N2CCC(C)CC2)cc1 (centres undefined)	Tau ThT inhib inconclusive, Tau fluor counter inconclusive
COc1ccccc1CNC(=O)COC(=O)Cc1ccc(Cl)cc1	none
CCCCC1=CC2=CC(=O)C(C)(OC(=O)CC)C(=O)C2=CN1CCCCO (centres undefined)	Tau ThT inhib inconclusive, Coupling enz -35!
COc1ccccc1-c1nc(SCc2ccccn2)n[nH]1	G9a block 50µM
COc1ccc(N2C(=O)C3C(C2=O)C3(c2ccccc2)c2ccccc2)cc1 (centres undefined)	Tau ThT inhib inconclusive
Cc1cccc(CNC(=O)C2CCN(c3nnc(-n4c(C)ccc4C)s3)CC2)c1	Tau fibril FP inconclusive, Tau ThT inhib inconclusive (no result: Sfp PPTase inh, Coupling enz)
Oc1ccc(-c2csc(NCc3ccco3)n2)cc1	Tau fibril FP inconclusive, Tau ThT inhib inconclusive, Sfp PPTase inh 45µM, G9a block inconclusive, Tau fluor counter inconclusive
CCOC(=O)c1c(S(=O)(=O)N2CCCCC2C)c(C)n(C)c1C (centres undefined)	none (no result: Tau fibril FP, Tau ThT inhib, Coupling enz, Tau fluor counter)
O=C(O)CCc1n[nH]c(=S)[nH]c1=O	Sfp PPTase inh 56.2µM
CN(C)S(=O)(=O)c1cccc(NC(=O)COC(=O)c2cc3ccccc3oc2=O)c1	G9a block 79µM

Screening data: PubChem BioAssay, National Center for Advancing Translational Sciences (NCATS)
